Inconclusive results are not listed. Active and inactive are the calls of the source. The call rests on the fitted dose curve; in most records, active means well fitted cell-killing curve with a large enough effect; inconclusive means small, poorly fitted or top-dose-only effect; inactive means flat fitted curve, though single readings scatter.
experiment: qHTS assay to identify small molecule inhibitors of chordoma cells - UCH-2 (AID 1259356); conditions: UCH-2 chordoma viability, CellTiter-Glo ATP luminescence, 48 h; series mostly up to 46.1 µM; activity change, negative = inhibition: at the top concentration
Source text: NIH Chemical Genomics Center [NCGC]
Chordoma is a rare and slow growing tumor that can occur anywhere along the spine, from the base of the skull to the tailbone. Current treatment options for chordoma is surgery and radiation therapy for those who are not candidates for surgery. But chordomas tend to return in the same location or surrounding areas of the original tumor after surgery and/or radiation. Chemotherapy can slow down the progression of the tumor. As chordoma is slow growing, the general cytotoxic agents that kill fast growing cells are ineffective, and some patients have been reported to respond to molecularly targeted drugs.
NCATS Pharmaceutical Collection (NPC) containing approximately 3000 clinically approved and investigational drugs were used to screen at 15 concentrations in a chordoma cell lines, UCH-2, to identify small molecule compounds that can inhibit chordoma cell growth.
NCGC Assay Protocol Summary:
Human chordoma cell line UCH-2 was dispensed at 800 per well in 4uL of culture medium into white solid bottom 1536-well plates (Corning Life Sciences, Corning, NY) using a Multidrop Combi (Thermo Scientific, Waltham, MA) dispenser. The assay plates were incubated at 37 C and 5% CO2 for an overnight, and then 23nL of compounds dissolved in DMSO and positive control were transferred using a Pintool station (Wako, San Diego, CA). Compound treatment was followed by the addition of 1uL of the combination compounds (1uM Auranofin, 500nM each of Camptothecin, Doxorubicin, Rubitecan, and Topotecan) and assay medium to each well of the assay plates using Flying Reagent Dispenser (FRD, Aurora Discovery, San Diego, CA). The assay plates were incubated at 37 C and 5% CO2 for 48hr. Then 5uL of CellTiter-Glo reagent (Promega Corporation, Madison, WI) was added to each well of the assay plates using FRD. After 30min incubation at room temperature, the luminescence signal was quantified using a ViewLux plate reader (PerkinElmer, Shelton, CT).
On the % scale 0 is the no-effect control and ±100 the full control effect.

Structure (SMILES)	activity change, negative = inhibition
O=C(OOC(=O)c1ccccc1)c1ccccc1	0% (inactive)
CCN(CC)CCOC(=O)C(c1ccccc1)c1ccccc1	8.01% (inactive)
O=C(O)CCCCC1CCSS1 (stereo not given)	-0.111% (inactive)
OC[C@@H](O)[C@@H](O)[C@H](O)[C@H](O)CO	1.25% (inactive)
O=C(O)Cc1cn(-c2ccccc2)nc1-c1ccc(Cl)cc1	-1.06% (inactive)
CCCNC(C)(C)COC(=O)c1ccccc1	2.67% (inactive)
O=C(O)c1ccc[n+]([O-])c1	3.99% (inactive)
CCS(=O)(=O)CCn1c([N+](=O)[O-])cnc1C	11.1% [at 20.6 µM] (inactive)
CC(=O)N(CC(O)CN(C(C)=O)c1c(I)c(C(=O)NCC(O)CO)c(I)c(C(=O)NCC(O)CO)c1I)c1c(I)c(C(=O)NCC(O)CO)c(I)c(C(=O)NCC(O)CO)c1I (stereo not given)	1.83% [at 20.6 µM] (inactive)
O=C1c2cccc(O)c2C(=O)c2c(O)cccc21	1.74% (inactive)
C/C(=C(\CCO)SS/C(CCO)=C(\C)N(C=O)Cc1cnc(C)nc1N)N(C=O)Cc1cnc(C)nc1N	-1.38% (inactive)
Cc1c(C)c2c(c(C)c1OC(=O)c1cccnc1)CC[C@@](C)(CCC[C@H](C)CCC[C@H](C)CCCC(C)C)O2	13.3% (inactive)
Cc1ccc2c(c1)c1c3n2CCNC3CCC1 (stereo not given)	1.94% (inactive)
CC1CCN(CCCC(=O)c2ccc(F)cc2)CC1	1.05% (inactive)
O=C(O)c1ccc(OCCCOc2ccc(C(=O)O)cc2)cc1	2.05% (inactive)
CCCCCCCCCCCCCCCCC(C(=O)O)C(O)(CC(=O)O)C(=O)O (stereo not given)	-2.5% (inactive)
NS(=O)(=O)c1ccc(C(=O)O)cc1	1.8% (inactive)
C[n+]1ccccc1/C=N/O	7.73% [at 20.6 µM] (inactive)
Cc1onc(-c2ccccc2)c1-c1ccc(S(N)(=O)=O)cc1	10.8% (inactive)
Cc1cc(OI)c(C(C)C)cc1-c1cc(C(C)C)c(OI)cc1C	8.65% (inactive)

Structure (SMILES)	activity change, negative = inhibition
Cn1c([N+](=O)[O-])cnc1COC(N)=O	1.99% (inactive)
Cn1cc(C(=O)[C@@H]2CCc3nc[nH]c3C2)c2ccccc21	4.14% (inactive)
CCOc1ccc(C(=O)OCCN(CC)CC)cc1	2.64% (inactive)
CC(=O)[C@@]1(O)CC[C@H]2[C@@H]3C[C@H](C)C4=CC(=O)C=C[C@]4(C)[C@@]3(F)[C@@H](O)C[C@@]21C	-0.0098% [at 20.6 µM] (inactive)
O=C(/C=C/c1ccccc1)OCc1ccccc1	1.92% (inactive)
COC(=O)N/N=C/c1c[n+]([O-])c2ccccc2[n+]1[O-]	-0.384% (inactive)
N[C@@H](Cc1ccc(O)cc1)C(=O)O	4.44% (inactive)
CC[C@H](C)[C@H](N)C(=O)O	-16.4% (inactive)
NCC1CCC(C(=O)Oc2ccc(CCC(=O)O)cc2)CC1 (stereo not given)	-5.38% (inactive)
NC(=O)N[C@@H](CCC(=O)O)C(=O)O	-11.2% (inactive)
CC(=O)OC[C@H]1O[C@@](COC(C)=O)(O[C@H]2O[C@H](COC(C)=O)[C@@H](OC(C)=O)[C@H](OC(C)=O)[C@H]2OC(C)=O)[C@@H](OC(C)=O)[C@@H]1OC(C)=O	1.74% (inactive)
COc1ccc(C(=O)N2CCN(CC(=O)N3CCOCC3)CC2)cc1	3.53% (inactive)
CCOC(=O)c1cccnc1	-0.628% (inactive)
CC(=O)Nc1ccc(OCCOCCOc2ccc(NC(C)=O)cc2)cc1	-0.736% (inactive)
CC[C@]12CCCN3CCc4c(n(c5ccccc45)[C@@](O)(C(=O)OC)C1)[C@@H]32	3.35% (inactive)
CC1CCc2cc(F)cc3c(=O)c(C(=O)O)cn1c23 (stereo not given)	17.3% (inactive)
COc1ccc(C(=O)NCc2ccc(OCCN(C)C)cc2)cc1OC	-13.7% (inactive)
CCOC(=O)[C@H](CCc1ccccc1)N[C@@H](C)C(=O)N1Cc2cc(OC)c(OC)cc2C[C@H]1C(=O)O	-3.58% (inactive)
CCCCCCCC(=O)OCC(O)CO (stereo not given)	13.5% (inactive)
CC(C)(C)NCC(O)COc1cccc2c1CCC(=O)N2 (stereo not given)	4.84% [at 20.6 µM] (inactive)

Reference: PubChem BioAssay (NCATS)
